Experimental findings from PubChem BioAssay are described below.

Calls of active or inactive are those of the source. Unless noted, the rule behind the calls is not given here.

In experiment [1] the test system is Wnt5a (protein binding on small-molecule microarray). Description: Wnt5a binders on small-molecule microarray, primary screen, biophysical, 635/667 nm fluorescence (AID 1142).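 Note: fluorescence read at 667 nm with signal to noise per printed feature.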 The conditions noted are these: 635 nm fluorescence, higher = more signal.
The nature of experiment [2]: cell viability in Huh7 cells, primary screen, cytotoxicity control for HCV replication inhibitor project, CellTiter-Glo luminescence, basal, 48 h (AID 1143).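 Note: Huh7 hepatoma cells carrying a hepatitis C replication reporter with no stimulus; test concentration not given here.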 The conditions noted are these: Huh7 HCV replicon, higher = more signal, called active from +8 up or from −8 down. In general terms: Cellular ATP, detected with luciferase, serves as a proxy for viable cell number.

Experiment [3] in a line: P. aeruginosa biofilm formation inhibitors, primary screen, PAO1 strain, BacTiter-Glo luminescence, LB-PBS (AID 1144). The conditions noted are these: 12 h, higher = more signal.
Experiment [4] can be described thus: CREB reporter modulators without forskolin, primary screen, cell-based, PC12, CRE-LacZ reporter, unstimulated (AID 1145). The conditions noted are these: no forskolin, luminescence, 4.5 h, higher = more signal, called active from +8 up or from −8 down.
Experiment [5] is described as follows: CREB reporter modulators under forskolin, primary screen, cell-based, PC12, CRE-LacZ reporter, forskolin-stimulated (AID 1146).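 Note: PC12 cells with 6xCRE LacZ reporter stimulated by forskolin 10 µM; beta-galactosidase reporter signal reflecting CREB driven transcription.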 The conditions noted are these: luminescence, 4.5 h, higher = more signal, called active from +8 up or from −8 down.
Experiment [6] addresses Streptavidin (Streptomyces avidinii) (UniProt P22629). Kind of experiment: streptavidin binders on small-molecule microarray, primary screen, artefact control for SMM compound annotation, biophysical, 635/667 nm fluorescence (AID 1147).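 Note: signal reflects streptavidin binding to arrayed compounds as a control protein.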 The conditions noted are these: streptavidin binding, higher = more signal.
Experiment [7] in a line: small-molecule binders of probe aInhba, primary screen, biochemical, small-molecule microarray, 635/667 nm fluorescence (AID 1148).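 Note: score merges 667nm spot fluorescence with signal-to-noise for antibody binding to printed compounds.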 The conditions noted are these: higher = more signal.
For experiment [8], the target named is Torsin-1A (Homo sapiens) (UniProt O14656). Kind of experiment: torsin A binders from cell lysate, primary screen, small-molecule microarray, wild-type, 635/667 nm (AID 1149). The conditions noted are these: COS7 hTOR1A-WT lysate, 635 nm fluorescence, higher = more signal.
Experiment [9] has the same target. Kind of experiment: small-molecule binders of mutant TOR1A in lysate, primary screen, cell lysate, small-molecule microarray, COS7 lysate, 635/667 nm fluorescence (AID 1150).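 Note: score pools 667 nm emission and signal to noise measuring lysate protein binding.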 The conditions noted are these: COS7 hTOR1A mutant lysate, 635 nm fluorescence, higher = more signal.
For experiment [10], the system named is Sonic hedgehog protein (Shh). Description: small-molecule binders of Shh protein, primary screen, biochemical, small-molecule microarray, 635/667 nm fluorescence (AID 1151).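 Note: Shh protein binding to compounds spotted on small-molecule microarray slides; score combines spot fluorescence intensity with signal-to-noise across triplicate slides.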 The conditions noted are these: small-molecule microarray binding, 635 nm fluorescence; higher = more signal.
The nature of experiment [11]: E. coli DRC41 culture turbidity changes, primary screen, E. coli filamentation inducer project, strain DRC41, OD650, 48 h (AID 1152).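 Note: E. coli MC1000 strain DRC41 lacking acrAB efflux pump and sulA.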 The conditions noted are these: E. coli DRC41 (acrAB sulA), higher = more signal, called active from +8 up or from −8 down.
Experiment [12] can be described thus: small-molecule binders of probe aLefty1, primary screen, biochemical, small-molecule microarray, 635/667 nm fluorescence (AID 1153).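 Note: score merges spot fluorescence with signal-to-noise ratio from the scanned slide images.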 The conditions noted are these: higher = more signal.
Experiment [13] in a line: PSAC antagonists in infected red cells, primary screen, cell-based, P. falciparum Indochina, OD700, 1 h (AID 1154). The conditions noted are these: P. falciparum Indochina infected RBC osmotic lysis, higher = more signal, called active from +8 up or from −8 down.
Experiment [14] is described as follows: PSAC antagonists in infected red cells, primary screen, cell-based, P. falciparum Indochina, OD700, 2 h (AID 1155).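 Note: lysis reports solute entry through the parasite surface anion channel PSAC; channel blockers reduce lysis of infected cells.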 Conditions: P. falciparum Indochina infected erythrocytes, osmotic lysis OD700; higher = more signal, called active from +8 up or from −8 down.
Experiment [15] can be described thus: osmotic lysis modulators in infected erythrocytes, primary screen, PSAC antagonist project, cell-based, P. falciparum Indochina, OD700, 3 h (AID 1156). The conditions noted are these: higher = more signal, called active from +8 up or from −8 down.
Experiment [16] is described as follows: PSAC antagonists in infected red cells, primary screen, cell-based, P. falciparum Indochina, OD700, 18 h (AID 1157). Conditions: P. falciparum Indochina infected erythrocytes, osmotic lysis OD700, 18 h; higher = more signal, called active from +8 up or from −8 down.
Experiment [17] can be described thus: modulators of S6 phosphorylation in cells, primary screen, cell-based, A549, cytoblot, luminescence, serum-stimulated (AID 1158).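 Note: serum-stimulated A549 lung adenocarcinoma cells; signal is phosphorylated S6 detected by cytoblot immunostaining with HRP secondary.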 The conditions noted are these: A549 phospho-S6 cytoblot, 5 h, higher = more signal.
Experiment [18] deals with NADPH oxidase 2 (Homo sapiens) (UniProt P04839). Description: NOX2-dependent H2O2 signal modulators, primary screen, NOX inhibitor project, cell-based, HEK293-NOX2, PMA-stimulated, Amplex Red fluorescence (AID 1159). Note: test concentration not given here. The conditions noted are these: 45 min, higher = more signal, called active from +8 up or from −8 down.
The target of experiment [19] is NADPH oxidase 4 (Homo sapiens) (UniProt Q9NPH5). Kind of experiment: NOX4-dependent H2O2 signal modulators, primary screen, NOX inhibitor project, cell-based, HEK293-NOX4, tetracycline-induced, Amplex Red fluorescence (AID 1160). The conditions noted are these: 45 min, higher = more signal, called active from +8 up or from −8 down.
In experiment [20] the target is NADPH oxidase 5 (Homo sapiens) (UniProt Q96PH1). Kind of experiment: NOX5-dependent H2O2 signal modulators, primary screen, NOX inhibitor project, cell-based, HEK293-NOX5, Amplex Red fluorescence (AID 1161). Conditions: HEK293-NOX5, ionomycin, 45 min, higher = more signal.
Chain of NADPH oxidase 5 (Homo sapiens) (Q96PH1 whole entry, looked up): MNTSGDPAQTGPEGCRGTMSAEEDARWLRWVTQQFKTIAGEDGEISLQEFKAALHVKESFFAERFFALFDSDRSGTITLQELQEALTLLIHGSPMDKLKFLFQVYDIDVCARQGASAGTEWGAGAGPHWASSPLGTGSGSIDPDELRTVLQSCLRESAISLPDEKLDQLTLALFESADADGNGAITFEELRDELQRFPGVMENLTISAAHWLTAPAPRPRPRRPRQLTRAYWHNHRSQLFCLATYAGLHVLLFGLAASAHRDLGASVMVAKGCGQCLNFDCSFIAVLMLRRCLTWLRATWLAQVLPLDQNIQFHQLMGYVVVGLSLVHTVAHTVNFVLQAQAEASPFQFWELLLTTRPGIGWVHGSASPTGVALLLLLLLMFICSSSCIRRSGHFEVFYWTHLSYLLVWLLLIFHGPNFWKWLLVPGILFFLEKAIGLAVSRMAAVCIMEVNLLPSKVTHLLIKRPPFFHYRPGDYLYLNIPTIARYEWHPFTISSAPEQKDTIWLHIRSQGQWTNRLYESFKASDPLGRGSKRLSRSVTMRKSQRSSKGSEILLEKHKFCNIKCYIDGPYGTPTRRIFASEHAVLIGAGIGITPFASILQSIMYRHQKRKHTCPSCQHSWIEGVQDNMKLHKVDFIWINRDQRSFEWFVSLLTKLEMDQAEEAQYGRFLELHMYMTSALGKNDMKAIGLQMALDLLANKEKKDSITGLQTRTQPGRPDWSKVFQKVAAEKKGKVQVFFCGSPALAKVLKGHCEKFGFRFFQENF

Chain of Torsin-1A (Homo sapiens) (O14656 whole entry, looked up): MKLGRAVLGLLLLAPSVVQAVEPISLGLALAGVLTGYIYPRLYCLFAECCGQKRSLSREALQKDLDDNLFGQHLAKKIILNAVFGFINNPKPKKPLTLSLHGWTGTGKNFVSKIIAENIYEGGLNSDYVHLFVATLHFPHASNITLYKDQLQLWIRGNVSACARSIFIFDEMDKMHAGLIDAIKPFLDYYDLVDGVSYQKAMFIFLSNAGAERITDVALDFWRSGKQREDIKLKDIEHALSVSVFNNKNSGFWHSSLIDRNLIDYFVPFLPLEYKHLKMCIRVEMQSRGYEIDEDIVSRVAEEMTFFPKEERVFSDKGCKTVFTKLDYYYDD
Chain of NADPH oxidase 2 (Homo sapiens) (P04839 whole entry, looked up): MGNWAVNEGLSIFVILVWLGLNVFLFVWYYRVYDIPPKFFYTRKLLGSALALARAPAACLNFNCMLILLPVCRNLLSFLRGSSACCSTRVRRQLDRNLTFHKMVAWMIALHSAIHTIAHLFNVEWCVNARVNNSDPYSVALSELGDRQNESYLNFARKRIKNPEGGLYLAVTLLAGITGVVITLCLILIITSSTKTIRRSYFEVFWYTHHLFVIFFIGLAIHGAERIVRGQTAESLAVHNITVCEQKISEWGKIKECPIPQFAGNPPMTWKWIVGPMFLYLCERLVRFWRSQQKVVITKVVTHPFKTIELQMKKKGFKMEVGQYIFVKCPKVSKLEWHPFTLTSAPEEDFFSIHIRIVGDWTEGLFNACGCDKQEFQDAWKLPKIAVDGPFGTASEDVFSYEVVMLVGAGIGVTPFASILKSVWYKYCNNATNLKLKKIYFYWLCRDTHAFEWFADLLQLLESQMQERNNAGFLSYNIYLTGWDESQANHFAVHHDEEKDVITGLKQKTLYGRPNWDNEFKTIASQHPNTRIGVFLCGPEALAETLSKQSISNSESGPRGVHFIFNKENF
Chain of NADPH oxidase 4 (Homo sapiens) (Q9NPH5 whole entry, looked up): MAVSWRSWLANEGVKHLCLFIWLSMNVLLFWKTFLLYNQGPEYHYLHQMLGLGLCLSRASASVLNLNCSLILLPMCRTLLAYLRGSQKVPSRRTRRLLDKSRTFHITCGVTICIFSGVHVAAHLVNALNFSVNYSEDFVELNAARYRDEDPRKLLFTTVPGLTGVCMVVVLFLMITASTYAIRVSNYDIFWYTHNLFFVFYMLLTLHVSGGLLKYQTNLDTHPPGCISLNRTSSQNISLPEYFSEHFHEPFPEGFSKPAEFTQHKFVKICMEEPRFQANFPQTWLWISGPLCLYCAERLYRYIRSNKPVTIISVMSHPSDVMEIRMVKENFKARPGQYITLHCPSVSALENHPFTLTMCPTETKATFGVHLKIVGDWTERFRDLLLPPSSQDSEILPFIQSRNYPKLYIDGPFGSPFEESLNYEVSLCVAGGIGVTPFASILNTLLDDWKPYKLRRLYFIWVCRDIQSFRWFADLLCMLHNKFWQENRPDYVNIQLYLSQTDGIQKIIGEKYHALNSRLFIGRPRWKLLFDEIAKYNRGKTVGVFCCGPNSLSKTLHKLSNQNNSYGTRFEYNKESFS
Chain of Streptavidin (Streptomyces avidinii) (P22629 whole entry, looked up): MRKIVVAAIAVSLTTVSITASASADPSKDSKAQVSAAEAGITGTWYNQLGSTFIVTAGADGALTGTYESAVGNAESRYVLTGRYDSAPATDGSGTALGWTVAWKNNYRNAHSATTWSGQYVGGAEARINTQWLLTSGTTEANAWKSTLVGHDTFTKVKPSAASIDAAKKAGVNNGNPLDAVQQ

On to `CC(C)C(=C=CC[C@H](O)c1ccc(OCCO)cc1)C[C@H](O)c1ccccn1`, for which the composite z-score in experiment [1] is 0.149; in experiment [6], -0.573; in experiment [7], -0.0986; with Torsin-1A (Homo sapiens) [8] it was 0.743; with Torsin-1A (Homo sapiens) [9], 0.995; in [10], 0.823. In [12], the composite z-score is -0.191. The z-score in [2] was -1.8 (inactive); in experiment [3] it was -0.576 (inactive); in experiment [4], 5.48 (inactive); in experiment [5], -1.06 (inactive); in experiment [11], 0.839 (inactive); in experiment [13] it was 11.3 (active). In addition, the z-score in experiment [14] was 2.04 (inactive); in experiment [15] it was 1.11 (inactive); in [16], 0.945 (inactive); in [17] it was 0.439; in [18], 1.66 (inactive); in experiment [19], 0.926 (inactive). The z-score in experiment [20] was -1.03.
As for `C=CCC(OC(C)=O)[C@@H]1[C@@H](N(Cc2cccc3ccccc23)C(=O)Cc2ccc(OC)cc2)c2cc(OCCCO)ccc2N1C(=O)c1ccc2ccccc2n1` (stereo not given in full), the composite z-score is 0.216 in [1]; 1.05 in experiment [6]; 0.0569 in experiment [7]; -0.512 with Torsin-1A (Homo sapiens) [8]; 0.0537 with Torsin-1A (Homo sapiens) [9]; 0.524 in experiment [10]. In [12], this molecule came in with a composite z-score of 0.164. The z-score in experiment [2] was -2.08 (inactive); in [3], -0.253 (inactive); in [4] it was -0.374 (inactive); in experiment [5] it was 1.3 (inactive); in experiment [11], -0.899 (inactive); in experiment [13] it was 2.1 (inactive). The z-score in [14] is 0.786 (inactive); in [15], 0.714 (inactive); in [16], 0.385 (inactive); in experiment [17], 0.135; in experiment [18], -1.4 (inactive); in [19], -0.588 (inactive). In [20], the z-score is -1.25.
As to `O=C1O[C@H](c2ccccc2)[C@H](c2ccccc2)N2[C@H]1[C@@H](C(=O)Nc1nc3ccccc3s1)[C@]1(C(=O)Nc3ccc(C#CC4(O)CCCCCC4)cc31)[C@H]2c1ccccc1OCCO`, the composite z-score in [1] is 0.731; in experiment [6], 0.612; in [7] it was 0.27; in the experiment with Torsin-1A (Homo sapiens) [8], 0.602; with Torsin-1A (Homo sapiens) [9], 0.597; in experiment [10], 1.32. In experiment [12], this molecule registered a composite z-score of 0.966. Besides, the z-score in experiment [2] was -4.43 (inactive); in [3], 0.0608 (inactive); in experiment [4] it was 0.346 (inactive); in experiment [5], 0.0053 (inactive); in [11] it was -0.569 (inactive); in experiment [13], 2.83 (inactive). The z-score was 3.35 (inactive) in experiment [14]; 0.602 (inactive) in experiment [15]; 1.56 (inactive) in [16]; 0.164 in experiment [17]; 1.29 (inactive) in experiment [18]; 0.578 (inactive) in experiment [19]. This molecule also registered a z-score in [20] of 1.5.
Turning to `Cc1cc(C)cc(N2C(=O)CSC2c2cccc([N+](=O)[O-])c2)c1` (stereo not given), the composite z-score in [1] was 0.423; in experiment [6], 1.2; in experiment [7], 0.0506; with Torsin-1A (Homo sapiens) [8], 0.337; in the experiment with Torsin-1A (Homo sapiens) [9] it was 0.526; in [10], 0.899. This molecule yielded a composite z-score in experiment [12] of -0.0046. Moreover, the z-score in experiment [2] is -0.894 (inactive); in experiment [3] it was 0.75 (inactive); in experiment [4], -0.438 (inactive); in experiment [5], -1.04 (inactive); in experiment [11], 0.421 (inactive); in experiment [13], 0.385 (inactive). The z-score is -0.414 (inactive) in [14]; 0.652 (inactive) in experiment [15]; -0.237 (inactive) in experiment [16]; -0.261 in experiment [17]; -1.02 (inactive) in experiment [18]; -0.364 (inactive) in [19]. Moreover, the z-score in experiment [20] came out at 0.483.
